# Measurements published in ChEMBL document CHEMBL2218924, “A broad activity screen in support of a chemogenomic map for kinase signalling research and drug discovery” (Biochem J, 2013).
# Columns and labels:
# [1] = molecular target: T1, Serine/threonine-protein kinase TAO3 (Homo sapiens) (UniProt Q9H2K8); details: at 10 µM
# T1 sequence (whole entry): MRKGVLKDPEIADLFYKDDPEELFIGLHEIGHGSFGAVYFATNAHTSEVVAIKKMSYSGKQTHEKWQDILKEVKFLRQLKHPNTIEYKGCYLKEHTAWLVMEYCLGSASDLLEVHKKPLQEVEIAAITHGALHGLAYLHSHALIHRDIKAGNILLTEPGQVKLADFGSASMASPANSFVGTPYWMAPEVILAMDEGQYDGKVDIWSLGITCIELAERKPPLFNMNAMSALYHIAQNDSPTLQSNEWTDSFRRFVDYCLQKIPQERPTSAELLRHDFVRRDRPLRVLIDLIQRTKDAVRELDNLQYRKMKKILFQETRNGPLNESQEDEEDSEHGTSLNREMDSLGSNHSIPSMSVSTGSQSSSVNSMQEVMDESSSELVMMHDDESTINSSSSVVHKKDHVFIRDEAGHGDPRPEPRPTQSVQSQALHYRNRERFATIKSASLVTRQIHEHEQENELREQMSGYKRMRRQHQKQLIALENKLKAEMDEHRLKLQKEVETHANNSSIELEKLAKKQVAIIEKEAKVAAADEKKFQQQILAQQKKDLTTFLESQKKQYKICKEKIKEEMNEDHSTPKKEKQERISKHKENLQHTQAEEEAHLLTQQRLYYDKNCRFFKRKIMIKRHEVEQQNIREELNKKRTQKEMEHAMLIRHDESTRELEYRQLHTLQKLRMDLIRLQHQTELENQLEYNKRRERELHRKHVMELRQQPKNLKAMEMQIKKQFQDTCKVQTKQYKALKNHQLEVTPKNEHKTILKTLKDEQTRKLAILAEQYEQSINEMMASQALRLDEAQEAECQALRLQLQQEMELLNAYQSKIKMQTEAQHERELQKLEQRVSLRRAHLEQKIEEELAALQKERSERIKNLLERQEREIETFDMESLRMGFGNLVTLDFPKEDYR
# [2] = molecular target: T2, Serine/threonine-protein kinase TBK1 (Homo sapiens) (UniProt Q9UHD2); details: at 1 µM
# T2 sequence (whole entry): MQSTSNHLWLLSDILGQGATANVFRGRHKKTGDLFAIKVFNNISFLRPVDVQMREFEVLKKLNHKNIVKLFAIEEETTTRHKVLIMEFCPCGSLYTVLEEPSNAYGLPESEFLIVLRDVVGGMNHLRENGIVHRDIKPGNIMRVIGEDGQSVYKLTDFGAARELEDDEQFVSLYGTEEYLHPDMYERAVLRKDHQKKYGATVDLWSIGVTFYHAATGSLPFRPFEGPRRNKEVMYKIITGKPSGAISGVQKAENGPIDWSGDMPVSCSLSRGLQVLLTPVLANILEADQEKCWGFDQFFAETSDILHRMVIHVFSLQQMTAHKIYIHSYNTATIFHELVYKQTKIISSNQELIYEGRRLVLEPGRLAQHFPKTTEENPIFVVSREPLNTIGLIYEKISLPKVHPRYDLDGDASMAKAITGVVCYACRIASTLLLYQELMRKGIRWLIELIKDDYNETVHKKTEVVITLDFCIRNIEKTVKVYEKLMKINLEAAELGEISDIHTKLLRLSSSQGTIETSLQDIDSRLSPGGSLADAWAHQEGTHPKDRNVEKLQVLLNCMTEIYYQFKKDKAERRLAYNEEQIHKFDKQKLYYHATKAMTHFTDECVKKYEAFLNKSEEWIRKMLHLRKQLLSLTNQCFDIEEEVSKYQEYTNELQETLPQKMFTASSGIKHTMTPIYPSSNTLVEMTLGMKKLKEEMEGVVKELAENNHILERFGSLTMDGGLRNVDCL
# [3] = molecular target: T2, Serine/threonine-protein kinase TBK1 (Homo sapiens); details: at 10 µM
# [4] = molecular target: T3, TGF-beta receptor type-1 (Homo sapiens) (UniProt P36897); details: at 1 µM
# T3 sequence (whole entry): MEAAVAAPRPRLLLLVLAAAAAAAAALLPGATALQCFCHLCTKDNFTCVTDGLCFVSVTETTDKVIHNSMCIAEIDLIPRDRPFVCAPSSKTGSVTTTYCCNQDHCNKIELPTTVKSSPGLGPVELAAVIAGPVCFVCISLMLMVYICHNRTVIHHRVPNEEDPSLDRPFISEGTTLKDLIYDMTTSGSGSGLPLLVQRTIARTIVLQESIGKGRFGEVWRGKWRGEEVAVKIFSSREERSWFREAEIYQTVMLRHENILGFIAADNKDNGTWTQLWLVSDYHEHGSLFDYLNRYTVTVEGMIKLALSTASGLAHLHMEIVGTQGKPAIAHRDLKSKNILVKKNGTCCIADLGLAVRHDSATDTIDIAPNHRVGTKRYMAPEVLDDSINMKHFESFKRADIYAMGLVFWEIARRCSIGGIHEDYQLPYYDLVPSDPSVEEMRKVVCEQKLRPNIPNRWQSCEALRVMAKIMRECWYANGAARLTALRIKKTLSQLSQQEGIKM
# [5] = molecular target: T3, TGF-beta receptor type-1 (Homo sapiens); details: at 10 µM
# [6] = molecular target: T4, Inhibitor of nuclear factor kappa-B kinase subunit alpha (Homo sapiens) (UniProt O15111); details: at 1 µM
# T4 sequence (whole entry): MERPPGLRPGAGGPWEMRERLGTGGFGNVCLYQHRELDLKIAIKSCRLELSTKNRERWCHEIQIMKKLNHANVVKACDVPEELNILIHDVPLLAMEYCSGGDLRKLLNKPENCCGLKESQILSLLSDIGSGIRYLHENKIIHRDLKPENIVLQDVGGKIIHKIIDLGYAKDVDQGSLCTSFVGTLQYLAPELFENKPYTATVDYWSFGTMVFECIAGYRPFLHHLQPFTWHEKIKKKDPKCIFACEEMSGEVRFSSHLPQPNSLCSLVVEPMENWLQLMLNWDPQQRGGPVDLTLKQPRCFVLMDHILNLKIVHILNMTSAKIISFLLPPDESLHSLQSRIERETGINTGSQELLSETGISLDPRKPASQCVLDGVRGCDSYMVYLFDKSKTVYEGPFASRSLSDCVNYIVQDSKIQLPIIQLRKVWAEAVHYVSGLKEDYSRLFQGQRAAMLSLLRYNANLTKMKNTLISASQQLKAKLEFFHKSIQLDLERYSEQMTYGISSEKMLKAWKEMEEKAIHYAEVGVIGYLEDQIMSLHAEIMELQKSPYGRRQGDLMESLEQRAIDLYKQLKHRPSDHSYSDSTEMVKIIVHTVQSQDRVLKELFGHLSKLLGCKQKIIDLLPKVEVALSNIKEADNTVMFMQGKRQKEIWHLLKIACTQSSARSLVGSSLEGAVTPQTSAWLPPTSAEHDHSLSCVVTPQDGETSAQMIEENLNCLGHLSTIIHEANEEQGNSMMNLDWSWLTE
# [7] = molecular target: T4, Inhibitor of nuclear factor kappa-B kinase subunit alpha (Homo sapiens); details: at 10 µM
# [8] = molecular target: T5, Inhibitor of nuclear factor kappa-B kinase subunit beta (Homo sapiens) (UniProt O14920); details: at 1 µM
# T5 sequence (whole entry): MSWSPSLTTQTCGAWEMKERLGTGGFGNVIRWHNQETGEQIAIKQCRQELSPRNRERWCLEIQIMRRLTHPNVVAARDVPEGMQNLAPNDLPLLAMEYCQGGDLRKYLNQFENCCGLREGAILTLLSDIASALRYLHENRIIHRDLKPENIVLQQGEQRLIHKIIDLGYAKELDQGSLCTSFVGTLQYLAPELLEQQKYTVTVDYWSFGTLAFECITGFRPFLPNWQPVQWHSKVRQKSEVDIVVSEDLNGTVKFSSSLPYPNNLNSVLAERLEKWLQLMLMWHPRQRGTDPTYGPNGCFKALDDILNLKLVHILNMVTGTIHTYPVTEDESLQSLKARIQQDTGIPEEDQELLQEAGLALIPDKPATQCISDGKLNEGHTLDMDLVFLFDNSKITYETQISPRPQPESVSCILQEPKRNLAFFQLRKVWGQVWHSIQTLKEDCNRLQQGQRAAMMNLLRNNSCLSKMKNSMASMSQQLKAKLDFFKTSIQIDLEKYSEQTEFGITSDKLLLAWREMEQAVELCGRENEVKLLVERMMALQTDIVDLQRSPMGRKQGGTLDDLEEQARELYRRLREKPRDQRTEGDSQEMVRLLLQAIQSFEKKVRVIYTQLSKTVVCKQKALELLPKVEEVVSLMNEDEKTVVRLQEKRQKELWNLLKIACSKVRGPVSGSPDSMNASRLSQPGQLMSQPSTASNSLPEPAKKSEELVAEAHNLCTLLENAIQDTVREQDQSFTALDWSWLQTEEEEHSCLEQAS
# [9] = molecular target: T5, Inhibitor of nuclear factor kappa-B kinase subunit beta (Homo sapiens); details: at 10 µM
compound,measurement,setting,value
O=C(c1cc2cc(O)ccc2[nH]1)c1cc2cc(O)ccc2[nH]1,residual activity,[1],22%
same,residual activity,[2],16%
same,residual activity,[3],2%
same,residual activity,[4],79%
same,residual activity,[5],80%
same,residual activity,[6],109%
same,residual activity,[7],77%
same,residual activity,[8],70%
same,residual activity,[9],34%
